These targets were tested with Nc1ncnc2c1ncn2[C@@H]1O[C@H](COP(=O)(O)OP(=O)(O)OP(=O)(O)O)[C@@H](O)[C@H]1O [adenosine 5'-triphosphate] (assay: log2 fold change of tryptic peptide abundance, ligand vs vehicle (limited proteolysis) (log2 ratio); higher = more trypsin-susceptible (destabilized)). Details: ligand concentration: 5 mM; sample: E. coli desalted lysate; replicate design: treated before aliquoting.
Procedure: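 HT-PELSA: desalted E. coli K-12 BW25113 lysate (with 12 mM MgCl2) incubated with 5 mM ATP (pH 7) or water for 30 min at 25 C, then a 4 min trypsin pulse at 22 C. Peptides were quantified by DIA-MS (4 replicates). Value is the peptide log2 fold change (treated/control); negative = stabilized. Scale: negative = ligand-stabilized region.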
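Also: lysate desalted by size exclusion to strip endogenous ATP, peptide intensities built from DIA-NN precursor signals, and peptides missing any value discarded before comparison.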

UniProt P24240, sequence (P24240 whole entry): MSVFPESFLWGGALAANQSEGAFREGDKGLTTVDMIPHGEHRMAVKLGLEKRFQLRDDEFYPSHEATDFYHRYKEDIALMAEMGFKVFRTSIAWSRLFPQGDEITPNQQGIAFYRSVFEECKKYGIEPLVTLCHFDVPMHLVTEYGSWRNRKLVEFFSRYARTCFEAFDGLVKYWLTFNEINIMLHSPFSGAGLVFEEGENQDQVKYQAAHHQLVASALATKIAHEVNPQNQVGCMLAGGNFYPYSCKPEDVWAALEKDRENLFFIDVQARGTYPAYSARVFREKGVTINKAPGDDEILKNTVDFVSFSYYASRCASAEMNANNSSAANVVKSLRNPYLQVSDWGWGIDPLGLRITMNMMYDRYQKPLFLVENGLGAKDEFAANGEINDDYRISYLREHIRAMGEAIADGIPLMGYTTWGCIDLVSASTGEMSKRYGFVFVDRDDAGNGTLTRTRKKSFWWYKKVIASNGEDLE
UniProt P76256, sequence (P76256 whole entry): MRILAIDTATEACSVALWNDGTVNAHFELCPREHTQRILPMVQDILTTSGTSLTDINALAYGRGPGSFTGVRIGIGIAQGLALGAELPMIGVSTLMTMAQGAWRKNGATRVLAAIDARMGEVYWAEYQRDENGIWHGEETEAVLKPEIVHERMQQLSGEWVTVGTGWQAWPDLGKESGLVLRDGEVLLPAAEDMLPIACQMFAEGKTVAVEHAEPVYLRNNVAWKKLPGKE
UniProt P0A7Y8, sequence (P0A7Y8 whole entry): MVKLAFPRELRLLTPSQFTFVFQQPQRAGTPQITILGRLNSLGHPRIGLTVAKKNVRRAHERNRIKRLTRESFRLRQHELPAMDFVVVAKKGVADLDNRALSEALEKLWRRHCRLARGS
UniProt P03018, sequence (P03018 whole entry): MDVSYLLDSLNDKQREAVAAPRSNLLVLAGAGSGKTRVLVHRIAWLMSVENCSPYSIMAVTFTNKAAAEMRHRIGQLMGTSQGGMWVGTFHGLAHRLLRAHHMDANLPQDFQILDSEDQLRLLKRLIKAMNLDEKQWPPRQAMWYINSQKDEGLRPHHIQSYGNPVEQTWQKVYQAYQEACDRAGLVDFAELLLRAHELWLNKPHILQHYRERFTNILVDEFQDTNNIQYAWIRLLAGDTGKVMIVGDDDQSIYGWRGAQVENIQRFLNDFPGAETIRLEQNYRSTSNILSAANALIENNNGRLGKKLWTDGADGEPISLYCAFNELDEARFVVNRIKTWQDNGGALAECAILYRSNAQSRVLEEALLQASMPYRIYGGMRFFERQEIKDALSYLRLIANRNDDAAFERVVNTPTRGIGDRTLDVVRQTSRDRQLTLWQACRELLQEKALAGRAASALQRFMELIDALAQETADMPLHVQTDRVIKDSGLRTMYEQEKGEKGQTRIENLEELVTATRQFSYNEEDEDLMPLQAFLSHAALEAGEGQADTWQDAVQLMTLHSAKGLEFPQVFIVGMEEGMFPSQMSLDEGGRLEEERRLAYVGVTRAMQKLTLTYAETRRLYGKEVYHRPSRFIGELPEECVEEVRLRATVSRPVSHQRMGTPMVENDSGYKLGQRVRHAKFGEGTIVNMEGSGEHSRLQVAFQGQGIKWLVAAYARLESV
UniProt P33030, sequence (P33030 whole entry): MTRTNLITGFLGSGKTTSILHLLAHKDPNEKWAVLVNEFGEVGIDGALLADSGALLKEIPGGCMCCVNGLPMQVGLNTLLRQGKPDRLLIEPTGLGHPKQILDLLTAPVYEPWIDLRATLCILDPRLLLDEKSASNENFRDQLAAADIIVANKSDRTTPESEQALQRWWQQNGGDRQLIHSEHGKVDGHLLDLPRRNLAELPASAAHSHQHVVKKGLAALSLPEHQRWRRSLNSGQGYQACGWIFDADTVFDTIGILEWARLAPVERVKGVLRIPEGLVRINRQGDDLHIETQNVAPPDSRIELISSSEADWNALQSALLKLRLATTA
UniProt P17846, sequence (P17846 whole entry): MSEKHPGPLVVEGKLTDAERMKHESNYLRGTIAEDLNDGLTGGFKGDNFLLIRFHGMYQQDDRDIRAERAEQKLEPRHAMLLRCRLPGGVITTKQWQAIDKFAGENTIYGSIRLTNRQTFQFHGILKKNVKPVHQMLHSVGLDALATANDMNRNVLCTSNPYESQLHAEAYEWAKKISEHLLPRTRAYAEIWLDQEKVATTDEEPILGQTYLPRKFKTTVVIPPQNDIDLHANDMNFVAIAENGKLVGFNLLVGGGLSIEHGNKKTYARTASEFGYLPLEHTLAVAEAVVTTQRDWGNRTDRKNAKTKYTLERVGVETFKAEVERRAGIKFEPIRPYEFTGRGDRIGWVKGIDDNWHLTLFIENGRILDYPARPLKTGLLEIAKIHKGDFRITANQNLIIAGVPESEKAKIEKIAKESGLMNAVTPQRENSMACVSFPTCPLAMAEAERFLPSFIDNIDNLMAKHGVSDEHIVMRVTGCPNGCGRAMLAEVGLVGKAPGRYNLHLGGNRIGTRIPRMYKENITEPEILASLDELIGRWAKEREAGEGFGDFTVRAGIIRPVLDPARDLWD
UniProt Q46855, sequence (Q46855 whole entry): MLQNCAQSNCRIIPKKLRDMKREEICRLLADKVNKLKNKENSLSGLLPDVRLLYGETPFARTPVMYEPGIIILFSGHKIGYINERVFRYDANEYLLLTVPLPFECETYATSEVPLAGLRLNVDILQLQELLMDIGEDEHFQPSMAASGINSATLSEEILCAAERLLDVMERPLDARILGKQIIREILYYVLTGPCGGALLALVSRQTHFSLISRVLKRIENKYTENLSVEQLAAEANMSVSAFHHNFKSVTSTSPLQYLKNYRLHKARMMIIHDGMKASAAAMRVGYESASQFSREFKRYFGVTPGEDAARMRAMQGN
UniProt P76043, sequence (P76043 whole entry): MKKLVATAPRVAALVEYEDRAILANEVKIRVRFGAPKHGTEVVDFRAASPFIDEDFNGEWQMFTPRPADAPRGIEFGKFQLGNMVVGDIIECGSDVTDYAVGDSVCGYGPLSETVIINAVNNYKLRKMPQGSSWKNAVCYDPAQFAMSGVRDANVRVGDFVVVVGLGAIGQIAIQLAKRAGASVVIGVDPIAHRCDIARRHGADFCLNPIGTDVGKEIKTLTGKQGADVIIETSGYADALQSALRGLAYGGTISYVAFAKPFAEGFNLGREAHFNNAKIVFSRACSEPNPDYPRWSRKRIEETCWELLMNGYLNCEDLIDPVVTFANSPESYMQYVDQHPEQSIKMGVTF
UniProt P76097, sequence (P76097 whole entry): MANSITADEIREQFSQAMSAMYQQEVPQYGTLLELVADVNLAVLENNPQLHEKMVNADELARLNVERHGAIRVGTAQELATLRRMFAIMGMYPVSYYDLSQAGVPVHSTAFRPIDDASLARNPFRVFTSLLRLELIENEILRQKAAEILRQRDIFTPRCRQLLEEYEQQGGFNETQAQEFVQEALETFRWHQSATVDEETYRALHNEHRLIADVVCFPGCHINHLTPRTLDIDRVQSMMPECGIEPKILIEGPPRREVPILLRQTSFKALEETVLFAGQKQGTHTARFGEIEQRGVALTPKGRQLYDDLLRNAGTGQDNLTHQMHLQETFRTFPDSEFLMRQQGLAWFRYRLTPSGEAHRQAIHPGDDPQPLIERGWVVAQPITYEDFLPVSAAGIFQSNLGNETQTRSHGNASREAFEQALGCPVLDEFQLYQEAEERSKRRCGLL
UniProt P0AAG8, sequence (P0AAG8 whole entry): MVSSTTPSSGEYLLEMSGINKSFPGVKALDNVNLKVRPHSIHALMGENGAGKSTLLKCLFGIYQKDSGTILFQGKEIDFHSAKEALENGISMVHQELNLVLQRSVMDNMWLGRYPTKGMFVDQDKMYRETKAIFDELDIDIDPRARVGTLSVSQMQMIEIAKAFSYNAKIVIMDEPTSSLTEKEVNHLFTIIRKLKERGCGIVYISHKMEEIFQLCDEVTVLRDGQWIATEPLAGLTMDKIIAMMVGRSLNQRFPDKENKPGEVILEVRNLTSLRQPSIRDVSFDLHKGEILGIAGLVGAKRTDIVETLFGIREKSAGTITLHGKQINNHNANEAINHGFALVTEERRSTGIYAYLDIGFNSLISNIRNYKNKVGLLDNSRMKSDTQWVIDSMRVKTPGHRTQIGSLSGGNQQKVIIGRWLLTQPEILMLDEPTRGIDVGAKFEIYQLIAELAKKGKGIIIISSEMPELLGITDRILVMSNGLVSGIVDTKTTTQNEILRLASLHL
UniProt Q47129, sequence (Q47129 whole entry): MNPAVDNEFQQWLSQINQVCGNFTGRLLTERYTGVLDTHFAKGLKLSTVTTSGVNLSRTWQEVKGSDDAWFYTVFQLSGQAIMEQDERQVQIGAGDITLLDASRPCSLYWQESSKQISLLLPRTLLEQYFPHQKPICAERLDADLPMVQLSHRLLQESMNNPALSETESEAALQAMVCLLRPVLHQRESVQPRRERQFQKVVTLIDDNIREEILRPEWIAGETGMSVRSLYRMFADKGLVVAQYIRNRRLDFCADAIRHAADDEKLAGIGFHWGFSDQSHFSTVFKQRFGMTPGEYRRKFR
UniProt P25539, sequence (P25539 whole entry): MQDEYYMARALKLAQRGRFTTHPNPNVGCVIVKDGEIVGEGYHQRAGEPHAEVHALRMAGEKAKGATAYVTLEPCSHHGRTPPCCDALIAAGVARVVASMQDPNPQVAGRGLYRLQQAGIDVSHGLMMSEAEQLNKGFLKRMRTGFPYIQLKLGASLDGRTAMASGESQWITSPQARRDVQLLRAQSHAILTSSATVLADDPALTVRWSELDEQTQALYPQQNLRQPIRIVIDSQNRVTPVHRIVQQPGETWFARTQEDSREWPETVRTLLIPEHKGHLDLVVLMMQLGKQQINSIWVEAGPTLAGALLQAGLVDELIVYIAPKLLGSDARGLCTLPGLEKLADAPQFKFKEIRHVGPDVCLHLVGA

| Target | log2 fold change |
| --- | --- |
| UniProt P76256 (peptide sequence: DENGIWHGEETEAVLKPEIVHER, peptide start residue: 130) | -0.588 |
| UniProt P24240 (peptide sequence: YGFVFVDRDDAGNGTLTR, peptide start residue: 436) | -0.866 |
| UniProt P52129 (peptide sequence: LQIQGRPLSCYR, peptide start residue: 161) | 0.646 |
| UniProt P37339 (peptide sequence: AFCDQNGIR, peptide start residue: 75) | 0.681 |
| UniProt P24230 (peptide sequence: TLVAALAALR, peptide start residue: 303) | -1.21 |
| UniProt P77272 (peptide sequence: LRLGVHDSSLVDPNIK, peptide start residue: 33) | 0.714 |
| UniProt P33030 (peptide sequence: TTPESEQALQR, peptide start residue: 157) | -0.316 |
| UniProt P17846 (peptide sequence: IHKGDFR, peptide start residue: 385) | 1.23 |
| UniProt P33029 (peptide sequence: AHQALLTDR, peptide start residue: 38) | -0.503 |
| UniProt P76043 (peptide sequence: ACSEPNPDYPR, peptide start residue: 284) | -1.41 |
| UniProt P67910 (peptide sequence: YFNVYGPR, peptide start residue: 167) | -0.736 |
| UniProt P75960 (peptide sequence: LHGAHTVELNLEPSQVGNEFAEK, peptide start residue: 231) | 0.525 |
| UniProt Q47129 (peptide sequence: LDADLPMVQLSHR, peptide start residue: 141) | -1.3 |
| UniProt P37685 (peptide sequence: MMLEHYQQTK, peptide start residue: 489) | -0.646 |
| UniProt P42599 (peptide sequence: LSECQKVCFVPR, peptide start residue: 252) | -0.582 |
| UniProt Q46855 (peptide sequence: VGYESASQFSR, peptide start residue: 285) | 0.235 |
| UniProt P03018 (peptide sequence: AHHMDANLPQDFQILDSEDQLR, peptide start residue: 100) | -2.2 |
| UniProt P25539 (peptide sequence: LADAPQFK, peptide start residue: 342) | -0.381 |
| UniProt P06999 (peptide sequence: IYAYLSR, peptide start residue: 303) | -2.25 |
| UniProt P0A7Y8 (peptide sequence: KGVADLDNR, peptide start residue: 91) | 0.915 |
| UniProt P00561 (peptide sequence: NKHIDLR, peptide start residue: 493) | 1.32 |
| UniProt P0AAG8 (peptide sequence: TQIGSLSGGNQQK, peptide start residue: 402) | 0.32 |
| UniProt P04693 (peptide sequence: HAIAPLLFGADHPVLKQQR, peptide start residue: 77) | 0.961 |
| UniProt P09980 (peptide sequence: AANILIANNPHVFEKR, peptide start residue: 286) | -3.41 |
| UniProt P06710 (peptide sequence: HQLEHILNEEHIAHEPR, peptide start residue: 185) | -1.86 |
| UniProt P0AC84 (peptide sequence: QINVFLR, peptide start residue: 212) | 0.46 |
| UniProt P76097 (peptide sequence: FGEIEQR, peptide start residue: 288) | 0.885 |
| UniProt P23840 (peptide sequence: HFIPVLTR, peptide start residue: 38) | 0.387 |
| UniProt P37691 (peptide sequence: MTSNLFGMQK, peptide start residue: 128) | 0.503 |
